Compounds without any hit were thinned out: in the full panel of roughly 79,000, 15% have a hit. Activity calls are given as the source filed them. Cut-off read from the data, not from the text of the source: active = growth inhibition above about 70%; inactive = the rest.
What was measured:
[1] = NCI Yeast Anticancer Drug Screen. Data for the rad52 strain (AID 147);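 note: 0% = growth of vehicle-treated control cultures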; settings: S. cerevisiae rad52 mutant growth inhibition, active compounds read high
How it was run: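 Yeast strain carrying a DNA damage repair alteration was exposed to test compounds. Growth inhibition was measured relative to vehicle-treated controls.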

[2] = NCI Yeast Anticancer Drug Screen. Data for the wt1 strain (AID 149);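 note: 0% = growth of vehicle-treated wt1 cultures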; settings: S. cerevisiae wt1 strain (SPY 50644) growth inhibition, active compounds read high
How it was run: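 Yeast wt1 strain exposed to compounds; growth inhibition measured relative to vehicle-treated controls.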

[3] = NCI Yeast Anticancer Drug Screen. Data for the rad50EPP+ strain (AID 151);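 note: 0% = growth of vehicle-treated control cultures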; settings: S. cerevisiae rad50 mutant strain, active compounds read high
How it was run: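 Yeast strain carrying rad50 alteration (rad50EPP+) exposed to compounds; growth inhibition measured relative to vehicle-treated controls.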

[4] = NCI Yeast Anticancer Drug Screen. Data for the mgt1 strain (AID 153); settings: S. cerevisiae mgt1 mutant growth inhibition, active compounds read high
How it was run: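 Yeast mgt1 strain (DNA repair/cell-cycle alteration panel) exposed to compounds; growth inhibition measured relative to vehicle-treated controls.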

[5] = NCI Yeast Anticancer Drug Screen. Data for the rad50 strain (AID 155);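 note: 0% = growth of vehicle-only cultures of the same strain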; settings: S. cerevisiae rad50 strain growth inhibition, active compounds read high
How it was run: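 Yeast carrying a defined DNA repair defect were exposed to test compounds, and growth was compared with vehicle-treated controls to give percent inhibition.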

[6] = NCI Yeast Anticancer Drug Screen. Data for the mec2-1 strain (AID 157); settings: S. cerevisiae mec2-1 strain, active compounds read high
How it was run: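 mec2-1 yeast strain, carrying an alteration in DNA damage repair or cell cycle control, was exposed to compounds; growth inhibition was measured relative to vehicle-treated controls.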

[7] = NCI Yeast Anticancer Drug Screen. Data for the rad14 strain (AID 159);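 note: 0% = growth of vehicle-treated control cultures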; settings: S. cerevisiae rad14 strain growth inhibition, active compounds read high
How it was run: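 Yeast cells carrying a defined DNA-repair defect were exposed to compounds, and growth inhibition was calculated relative to vehicle-treated control cultures.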

[8] = NCI Yeast Anticancer Drug Screen. Data for the sgs1 mgt1 strain (AID 161);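 note: 0% = growth of cultures given vehicle only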; settings: S. cerevisiae sgs1 mgt1 strain, active compounds read high
How it was run: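 Compounds are added to genetically altered yeast, and growth is compared with cultures given vehicle alone to give percent inhibition.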

[9] = NCI Yeast Anticancer Drug Screen. Data for the CLN2oe strain (AID 163);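 note: 0% = growth of vehicle-only control cultures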; settings: S. cerevisiae CLN2oe strain, active compounds read high
How it was run: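 Yeast cells carrying a defined cell-cycle control alteration were exposed to test compounds. Growth inhibition was scored against vehicle-treated control cultures.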

[10] = NCI Yeast Anticancer Drug Screen. Data for the cln2 rad14 strain (AID 165);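 note: 0% = growth equal to vehicle treated cultures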; settings: S. cerevisiae cln2 rad14 strain, active compounds read high
How it was run: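 Yeast carrying cln2 and rad14 alterations (cell cycle control and DNA damage repair) were exposed to compounds. Growth inhibition was measured against vehicle-treated controls.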

[11] = NCI Yeast Anticancer Drug Screen. Data for the bub3 strain (AID 167); settings: S. cerevisiae bub3 mutant strain, active compounds read high
How it was run: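 Compounds were applied to a genetically altered yeast strain carrying a cell-cycle control defect. Growth inhibition was scored against vehicle-treated controls.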

[12] = NCI Yeast Anticancer Drug Screen. Data for the wt2 strain (AID 169);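 note: 0% = growth of vehicle-treated yeast cultures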; settings: S. cerevisiae wt2 strain growth inhibition, active compounds read high
How it was run: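 Yeast cells were exposed to test compounds, and growth inhibition was measured relative to vehicle-treated controls.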

[13] = NCI Yeast Anticancer Drug Screen. Data for the mlh1 strain (AID 171);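 note: 0% = growth of vehicle-treated control cultures of the same strain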; settings: S. cerevisiae mlh1 strain growth inhibition, active compounds read high
How it was run: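 Yeast carrying a defined genetic alteration in DNA damage repair or cell cycle control were exposed to test compounds. Growth inhibition was measured relative to vehicle-treated controls.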

[14] = NCI Yeast Anticancer Drug Screen. Data for the sgs1 strain (AID 173);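 note: 0% = growth of vehicle-only control cultures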; settings: S. cerevisiae sgs1 mutant, active compounds read high
How it was run: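 Yeast mutant strains carrying defined defects in DNA damage repair or cell cycle control were exposed to test compounds. Growth inhibition was scored against vehicle-treated controls.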

[15] = NCI Yeast Anticancer Drug Screen. Data for the mlh1 rad18 strain (AID 175); settings: S. cerevisiae mlh1 rad18 strain growth inhibition, active compounds read high
How it was run: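 Growth inhibition of the yeast strain was measured after compound exposure and expressed relative to vehicle-treated controls. The strain carries defined defects in DNA damage repair.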

[16] = NCI Yeast Anticancer Drug Screen. Data for the rad18 strain (AID 177); settings: S. cerevisiae rad18 mutant growth inhibition, active compounds read high
How it was run: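 Yeast carrying a defined DNA damage repair alteration were exposed to compounds. Growth inhibition was expressed relative to vehicle-treated controls.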

[17] = at 5.0 µM (retest, dose inferred, filed as 0.5)
[18] = at 50.0 µM (retest, dose inferred, filed as 5.0)

Measured: growth inhibition

CCCS(=O)(=O)Nc1ccc(Nc2c3ccccc3nc3ccccc23)c(OC)c1
inactive: [1]; at 1.2 µM 20% | [1]; at 3.7 µM 64% | [2]; at 1.2 µM -70% | [2]; at 3.7 µM -55% | [2]; at 11.0 µM -64% | [2]; at 33.0 µM -35% | [2]; at 100.0 µM 66% | [3]; at 1.2 µM -32% | [3]; at 3.7 µM -21% | [3]; at 11.0 µM -20% | [3]; at 33.0 µM 16% | [3]; at 100.0 µM 69% | [4]; at 1.2 µM -21% | [4]; at 3.7 µM -64% | [4]; at 11.0 µM -52% | [4]; at 33.0 µM -10% | [5]; at 1.2 µM 14% | [5]; at 3.7 µM 59% | [5]; at 50.0 µM 7.1% | [6]; at 1.2 µM -59% | [6]; at 3.7 µM -88% | [6]; [17] 2% | [6]; at 11.0 µM -60% | [6]; at 33.0 µM 33% | [6]; at 50.0 µM 12.8% | [7]; at 1.2 µM -62% | [7]; at 3.7 µM -61% | [7]; at 11.0 µM -43% | [7]; at 33.0 µM -16% | [7]; at 100.0 µM 66% | [8]; [17] 36% | [9]; at 1.2 µM -9% | [9]; at 3.7 µM -14% | [9]; at 11.0 µM -11% | [9]; at 33.0 µM 21% | [9]; at 100.0 µM 67% | [10]; [17] 34% | [10]; at 50.0 µM 52% | [11]; at 1.2 µM -67% | [11]; at 3.7 µM -49% | [11]; [17] 40% | [11]; at 11.0 µM -45% | [11]; at 33.0 µM -16% | [11]; at 50.0 µM 37.6% | [11]; at 100.0 µM 65% | [12]; at 1.2 µM -37% | [12]; at 3.7 µM -40% | [12]; at 11.0 µM -41% | [12]; at 33.0 µM -10% | [12]; at 100.0 µM 69% | [13]; at 1.2 µM -85% | [13]; at 3.7 µM -74% | [13]; at 11.0 µM -45% | [13]; at 33.0 µM 9% | [14]; at 1.2 µM -45% | [14]; at 3.7 µM -47% | [14]; at 11.0 µM -41% | [14]; at 33.0 µM 7% | [15]; [17] 66% | [15]; at 50.0 µM 29.4% | [16]; at 1.2 µM -58% | [16]; at 3.7 µM -63% | [16]; at 11.0 µM -43% | [16]; at 33.0 µM -10%
active: [1]; at 11.0 µM 82% | [1]; at 33.0 µM 87% | [1]; at 100.0 µM 93% | [4]; at 100.0 µM 73% | [5]; [17] 79% | [5]; at 11.0 µM 84% | [5]; at 33.0 µM 90% | [5]; [18] 98% | [5]; at 100.0 µM 91% | [6]; [18] 99% | [6]; at 100.0 µM 85% | [8]; [18] 99% | [8]; at 50.0 µM 82.8% | [10]; [18] 98% | [11]; [18] 98% | [13]; at 100.0 µM 74% | [14]; at 100.0 µM 77% | [15]; [18] 98% | [16]; at 100.0 µM 75%

COC(=O)C1=C(C)NC(C)=C(C(=O)OC)C1c1cccc(/[N+]([O-])=C/c2ccccc2)c1
inactive: [1]; at 1.2 µM 1% | [1]; at 3.7 µM 2% | [1]; at 11.0 µM 9% | [1]; at 33.0 µM 23% | [2]; at 1.2 µM 2% | [2]; at 3.7 µM 4% | [2]; at 11.0 µM 8% | [2]; at 33.0 µM 18% | [2]; at 100.0 µM 50% | [3]; at 1.2 µM -1% | [3]; at 3.7 µM -3% | [3]; at 11.0 µM -4% | [3]; at 33.0 µM 1% | [3]; at 100.0 µM 15% | [4]; at 1.2 µM 1% | [4]; at 3.7 µM 4% | [4]; at 11.0 µM 13% | [4]; at 33.0 µM 33% | [5]; at 1.2 µM -3% | [5]; at 3.7 µM -9% | [5]; [17] 11% | [5]; at 11.0 µM -9% | [5]; at 33.0 µM 29% | [5]; [18] 35% | [5]; at 50.0 µM 64.8% | [6]; at 1.2 µM 3% | [6]; at 3.7 µM 5% | [6]; [17] 11% | [6]; at 11.0 µM 13% | [6]; at 33.0 µM 34% | [6]; [18] 25% | [6]; at 50.0 µM 40.5% | [7]; at 1.2 µM 2% | [7]; at 3.7 µM 4% | [7]; at 11.0 µM 16% | [7]; at 33.0 µM 34% | [8]; [17] 51% | [8]; [18] 50% | [8]; at 50.0 µM 51.1% | [9]; at 1.2 µM 4% | [9]; at 3.7 µM 6% | [9]; at 11.0 µM 13% | [9]; at 33.0 µM 33% | [10]; [17] 6% | [10]; [18] 33% | [10]; at 50.0 µM 44.8% | [11]; at 1.2 µM 1% | [11]; at 3.7 µM 4% | [11]; [17] 43% | [11]; at 11.0 µM 10% | [11]; at 33.0 µM 30% | [11]; at 50.0 µM 59.6% | [12]; at 1.2 µM 0% | [12]; at 3.7 µM 1% | [12]; at 11.0 µM 8% | [12]; at 33.0 µM 32% | [13]; at 1.2 µM 3% | [13]; at 3.7 µM 3% | [13]; at 11.0 µM 12% | [13]; at 33.0 µM 39% | [14]; at 1.2 µM 1% | [14]; at 3.7 µM 5% | [14]; at 11.0 µM 12% | [15]; [17] 4% | [15]; [18] 40% | [15]; at 50.0 µM 66% | [16]; at 1.2 µM 2% | [16]; at 3.7 µM 7% | [16]; at 11.0 µM 17% | [16]; at 33.0 µM 48%
active: [1]; at 100.0 µM 90% | [4]; at 100.0 µM 96% | [5]; at 100.0 µM 83% | [6]; at 100.0 µM 83% | [7]; at 100.0 µM 92% | [9]; at 100.0 µM 74% | [11]; [18] 79% | [11]; at 100.0 µM 91% | [12]; at 100.0 µM 95% | [13]; at 100.0 µM 96% | [14]; at 33.0 µM 71% | [14]; at 100.0 µM 96% | [16]; at 100.0 µM 93%
